The supplement of paper PMC6555819

What was measured:
Test in all cases: PBM binding z-score (relative to random genomic background probes); higher = stronger binding; sequences stand for … in GC…GCGATTGACAGCGTAGAATGAAGG
[1] = system: FXR:RXRa (NR concentration 270 nM, RXRa partner concentration 90 nM)
Procedure, shortened: (§1)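 Binding buffer was PBS pH 7.4 with 2% milk, 0.02% Triton X-100, 1 mM DTT, 0.2 mg/mL BSA and 0.4 mg/ml salmon testes DNA. In it, ligand-free nuclear receptor dimers were incubated 1 h on custom Agilent 4×180K protein-binding microarrays carrying double-stranded probes. Antibodies against each partner (one per run) detected binding, and z-scores were calculated against random background probes after regression normalization of scanned fluorescence.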

[2] = system: LXRa:RXRa (NR concentration 270 nM, RXRa partner concentration 90 nM)
Procedure, shortened: as §1

[3] = system: LXRa homodimer (NR concentration 270 nM)
Procedure, shortened: as §1

[4] = system: LXRb:RXRa (NR concentration 270 nM, RXRa partner concentration 90 nM)
Procedure, shortened: as §1

[5] = system: LXRb homodimer (NR concentration 270 nM)
Procedure, shortened: as §1

[6] = system: PPARa:RXRa (NR concentration 270 nM, RXRa partner concentration 90 nM)
Procedure, shortened: as §1

[7] = system: PPARg:RXRa (NR concentration 180 nM, RXRa partner concentration 90 nM)
Procedure, shortened: as §1

[8] = system: PPARg:RXRa 270nM:90nM, anti-RXR (NR concentration 270 nM, RXRa partner concentration 90 nM)
Procedure, shortened: as §1

[9] = system: PPARg:RXRa 30nM:10nM, anti-RXR (NR concentration 30 nM, RXRa partner concentration 10 nM)
Procedure, shortened: as §1

[10] = system: PPARg:RXRa 90nM:30nM, anti-RXR (NR concentration 90 nM, RXRa partner concentration 30 nM)
Procedure, shortened: as §1

[11] = system: PPARg:RXRa DBDmut IVT, anti-RXR (DBD mutation: RXRa K156A/R161A, NR concentration 270 nM, RXRa partner concentration 90 nM)
Procedure, shortened: as §1

[12] = system: PPARg:RXRa IVT, anti-PPARg (NR concentration 270 nM, RXRa partner concentration 90 nM)
Procedure, shortened: as §1

[13] = system: PPARg DBDmut:RXRa IVT, anti-PPARg (DBD mutation: PPARg1 K132A/R137A, NR concentration 270 nM, RXRa partner concentration 90 nM)
Procedure, shortened: as §1

[14] = system: PPARg DBDmut IVT, anti-PPARg (DBD mutation: PPARg1 K132A/R137A, NR concentration 270 nM)
Procedure, shortened: as §1

[15] = system: PPARg homodimer (NR concentration 180 nM)
Procedure, shortened: as §1

[16] = system: PXR:RXRa (NR concentration 270 nM, RXRa partner concentration 90 nM)
Procedure, shortened: as §1

[17] = system: PXR homodimer (NR concentration 270 nM)
Procedure, shortened: as §1

[18] = system: RARa:RXR (NR concentration 270 nM, RXRa partner concentration 90 nM)
Procedure, shortened: as §1

[19] = system: RARa homodimer (NR concentration 270 nM)
Procedure, shortened: as §1

[20] = system: RARb:RXRa (NR concentration 270 nM, RXRa partner concentration 90 nM)
Procedure, shortened: as §1

Sequence | PBM binding z-score [1] | PBM binding z-score [2] | PBM binding z-score [3] | PBM binding z-score [4] | PBM binding z-score [5] | PBM binding z-score [6] | PBM binding z-score [7] | PBM binding z-score [8] | PBM binding z-score [9] | PBM binding z-score [10] | PBM binding z-score [11] | PBM binding z-score [12] | PBM binding z-score [13] | PBM binding z-score [14] | PBM binding z-score [15] | PBM binding z-score [16] | PBM binding z-score [17] | PBM binding z-score [18] | PBM binding z-score [19] | PBM binding z-score [20]
AGAGCGAGGGCACGCTGAGTTGATAGCAGAGTAG | 0.547 | 0.397 | -0.567 | -0.142 | -1.31 | 1.17 | 0.555 | -0.0392 | -0.58 | -0.152 | 0.897 | 1.26 | -0.714 | -1.28 | 0.251 | 1.05 | -0.217 | 0.737 | -0.451 | 2.47
AGAACGAGGGCACGCTGAGTCGATAGCAGAGTAG | 0.534 | 0.569 | -0.415 | -0.0914 | -1.26 | 1.98 | 2.05 | 1.66 | 0.0721 | 0.871 | 4.27 | 3.81 | 0.34 | 0.0245 | -0.314 | 0.266 | -0.486 | 0.489 | -0.608 | 2.42
CGACCGAGGGCATGAGTTGATAGCAAATGCCGAT | 0.304 | 0.28 | -0.485 | 0.286 | -0.854 | 0.989 | 0.738 | -0.153 | -0.657 | -0.438 | 0.432 | 0.376 | -0.421 | -0.612 | 0.0239 | 0.48 | -0.327 | 0.539 | -0.74 | 2.11
AATACAGGGTCATAGTAGGCCAGAGTACGCACAG | 7.09 | 6.14 | 2.31 | 4.62 | 1.5 | 5.82 | 6.42 | 5.33 | 2.62 | 4.34 | 2.62 | 4.56 | 1.47 | 2.3 | 2.67 | 4.36 | 0.689 | 4.7 | 0.787 | 4.05
CGAACTAGGTCATTCAGGACAGTGAATACATTGA | 4.37 | 2.73 | 0.67 | 2.11 | 0.253 | 4.49 | 7.24 | 6 | 3.42 | 5.66 | 8.1 | 7.91 | 2.05 | 1.68 | 1.19 | 2.04 | 1.68 | 2.17 | 0.688 | 3.61
GGAACGAGGGAATTCGAGTTGATAGCATGGCGAT | -0.4 | -0.535 | -0.72 | -0.978 | -1.16 | -0.557 | 0.44 | -0.504 | -0.356 | -0.529 | -0.111 | -0.244 | -0.28 | 0.0147 | -0.611 | -0.165 | -0.439 | -0.36 | -0.411 | -0.688
CGAACTAGGTCACTGACAGGACAGTGAATAGTAA | 3.05 | 2.26 | -0.0136 | 1.64 | -0.225 | 4.7 | 7.95 | 6.65 | 3.86 | 6.09 | 8.19 | 8.43 | 0.923 | 0.583 | 1.33 | 1.1 | -0.168 | 1.94 | -0.0785 | 3.9
CAGCCAAGGTCAGGGCCAGTATAGGAGGAACGTT | 5.13 | 3.08 | -0.277 | 2.25 | -0.506 | 4.22 | 2.73 | 2.77 | 0.584 | 1.61 | 1.56 | 2.1 | -0.336 | -0.871 | 2.33 | 2.13 | 0.199 | 3.09 | 0.299 | 4.73
TCTGGGAGGACACGAAAGGTCAGAGCTCGACATC | 3.35 | 4.18 | 3.31 | 3.11 | 0.345 | 3.51 | 1.49 | 2.81 | 1.88 | 2.34 | 1.27 | 1.89 | 0.0227 | -0.425 | 2.76 | 4.23 | 0.802 | 4.77 | 1.17 | 4.34
CCTACTGGGCCAAAAAGGTCATTGCTGCCGATAA | 3.75 | 4.36 | 3.33 | 4.21 | 0.236 | 4.7 | 3.04 | 4.09 | 1.5 | 3.64 | 4.17 | 4.29 | 0.288 | -0.116 | 3.92 | 4.87 | 3.45 | 5.19 | 0.902 | 3.98
CCTAGTTTGTCAAGGTCACACACGCTATAGGTAC | 4.49 | 4.38 | 3.27 | 3.87 | 1.42 | 4.14 | 2.44 | 2.78 | 0.971 | 1.93 | 1.6 | 2.96 | 1.92 | 1.48 | 4.48 | 4.71 | 5.83 | 4.57 | 2.66 | 4.18
TCACATAGGTAAATGCTAGGTGAAAGTCCGATCT | 0.401 | 0.564 | -0.036 | 0.378 | -0.343 | 1.03 | 0.475 | 1.83 | 3.11 | 2.49 | 2.22 | 1.12 | 0.19 | -0.0289 | -0.198 | 0.34 | -0.0319 | 0.692 | -0.153 | 0.251
GAGACTGGGGCAAAGCAGGTTACCATAAGGTTGG | 0.509 | 0.532 | -0.00898 | 0.677 | -0.382 | 2.04 | 2.19 | 1.98 | 0.147 | 1.35 | 5.26 | 5.09 | 0.833 | 0.122 | 1.16 | 0.725 | 0.197 | 1.26 | -0.331 | 1.14
CTCGAATGGTCGGTTGAGGTGAGTATACGGATAA | 0.27 | -0.395 | -0.272 | -0.377 | -0.349 | -0.259 | -0.0607 | -0.192 | -0.213 | -0.0856 | -0.784 | 0.126 | 0.733 | 0.405 | -0.164 | -0.105 | -0.022 | 0.211 | -0.0787 | 0.283
CCTAGTTGGTCAGGGTCACACACGCTATAGGTAC | 3.57 | 3.05 | 0.771 | 3.33 | 0.27 | 4.17 | 3.28 | 3.51 | 1.5 | 2.6 | 1.32 | 2.77 | 0.391 | 0.0582 | 2.15 | 3.91 | 1.38 | 4.76 | 1.57 | 3.43
